# Results as given in PubChem BioAssay (NCI).
# This is part of a sample that, as a whole, favours compounds with a hit. Of some 83,000 tested, about 20% had one in any assay.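 Treatment: one concentration, 48 hours, 96-well format. Scoring: percent growth, with anything below 10 considered active.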 Unmarked numbers belong to inactive results. Active and inactive are the calls of the source.
# Test system: NCI-H522 lung
# Assay: NCI-60 one-dose screen, 48 h (100 = growth as untreated, 0 = no growth, -100 = all killed)
# Conditions: 10 µM
row,SMILES,growth
1,O=C(/C=C/c1ccc(Br)cc1)c1nc2ccccc2n1Cc1ccc(Br)cc1,-39.8% (active)
2,COC(=O)CCn1c(-c2ccc(-n3cc(-c4ccc(O[C@H]5O[C@@H]6OC7(C)CC[C@H]8[C@H](C)CC[C@@H]([C@H]5C)[C@@]68OO7)cc4)nn3)cc2)nc2ccccc21,-22.8% (active)
3,CC1=C(C=O)C2=C(C)C3(CC3)[C@@](C)(O)C(=O)C2=C1,-76.5% (active)
4,N#C[Se]CC(=O)Nc1cccc(C(F)(F)F)c1,-70.2% (active)
5,CCC[Se]C(=O)c1ccc(C(=O)[Se]CCC)s1,17.9%
6,C[C@H]1[C@@H](CC(=O)N[C@@H](Cc2coc3ccccc23)B(O)O)O[C@@H]2OC3(C)CC[C@H]4[C@H](C)CC[C@@H]1[C@@]24OO3,-74.5% (active)
7,O=C(/C=C/c1ccco1)c1nc2ccccc2n1Cc1ccc(F)cc1,62.1%
8,COC(=O)C[C@](O)(CCC(C)C)C(=O)O[C@H]1C(OC)=C[C@@]23CCCN2CCc2cc4c(cc2[C@@H]13)OCO4,-70% (active)
9,C[C@H]1[C@H](OC(=O)CCC(=O)N(CCCc2cn(-c3ccc(C#N)cc3)nn2)CCNc2ccnc3cc(Cl)ccc23)O[C@@H]2OC3(C)CC[C@H]4[C@H](C)CC[C@@H]1[C@@]24OO3,7.88% (active)

# Test system: A549/ATCC NSCLC
# Assay: as above
# Conditions: 10 µM
row,SMILES,growth
1,COc1cc2cc(C(=O)N3C[C@@H](CCl)c4c3cc(OC(=O)N3CCN(C)[C@@H]5CSSC[C@H]53)c3ccccc43)[nH]c2c(OC)c1OC,-58.4% (active)
2,CC1=C(CCC=O)C2=C(C)C3(CC3)[C@@](C)(O)C(=O)C2=C1,-2.03% (active)
3,COC(=O)C[C@](O)(CCC(C)C)C(=O)O[C@@H]1C(OC)=C[C@]23CCCN2CCc2cc4c(cc2[C@H]13)OCO4,-27.1% (active)
4,O=C(/C=C/c1ccc(Cl)cc1)c1nc2ccccc2n1Cc1ccc(F)cc1,44.7%
5,CC[C@]12C=CCN3CC[C@@]4(c5ccc(OC)cc5N(C)[C@H]4[C@@](O)(C(=O)OC)[C@@H]1OC(=O)CCC[P+](C1CCCCC1)(C1CCCCC1)C1CCCCC1)[C@@H]32,14.1%
6,CC1=C2C(=C[C@@](C)(COP(=O)(Oc3ccccc3)Oc3ccccc3)[C@@H]2O)C(=O)[C@@](C)(O)C12CC2,-53.9% (active)
7,CC(=O)Oc1ccccc1C(=O)NC([Se])=NC1CCCCC1,20.4%
8,CCOP(=O)(CC(F)(F)C(F)(F)F)OCC,76.2%
9,CC(C)C[C@H](NC(=O)CNC(=O)C[C@H]1O[C@@H]2OC3(C)CC[C@H]4[C@H](C)CC[C@@H]([C@H]1C)[C@@]24OO3)B(O)O,32.7%
10,C[C@H]1[C@@H](Oc2ccc(-c3cn(-c4ccnc5cc(Cl)ccc45)nn3)cc2)O[C@@H]2OC3(C)CC[C@H]4[C@H](C)CC[C@@H]1[C@@]24OO3,35.2%
11,C[C@H]1[C@H](OC(=O)CCC(=O)N(CCCc2cn(-c3ccc([N+](=O)[O-])cc3)nn2)CCNc2ccnc3cc(Cl)ccc23)O[C@@H]2OC3(C)CC[C@H]4[C@H](C)CC[C@@H]1[C@@]24OO3,52.6%
12,COc1cc2cc(C(=O)N3C[C@@H](CCl)c4c3cc(OC(=O)N3CCN(C)[C@@H]5CSSC[C@@H]53)c3ccccc43)[nH]c2c(OC)c1OC,7.2% (active)
13,COc1cc2cc(C(=O)N3C[C@@H](CCl)c4c3cc(OC(=O)N3CCN(C(=O)CCC(=O)N5CCN(C)CC5)[C@@H]5CSSC[C@@H]53)c3ccccc43)[nH]c2c(OC)c1OC,-59.7% (active)
14,COC(=O)c1ccc(-n2cc(CCCN(CCNc3ccnc4cc(Cl)ccc34)C(=O)CCC(=O)O[C@@H]3O[C@@H]4OC5(C)CC[C@H]6[C@H](C)CC[C@@H]([C@H]3C)[C@@]46OO5)nn2)cc1,44.4%
15,O=C([Se]C1C=CCCC1)c1ccc(C(=O)[Se]C2C=CCCC2)s1 (stereo not drawn),-7.22% (active)
16,O=C(/C=C/c1cccc(Br)c1)c1nc2ccccc2n1Cc1ccc(F)cc1,52.2%
17,CC[C@]12C=CCN3CC[C@@]4(c5ccc(OC)cc5N(C)[C@H]4[C@@](O)(C(=O)OC)[C@@H]1OC(=O)CCC[P+](c1ccc(C)cc1)(c1ccc(C)cc1)c1ccc(C)cc1)[C@@H]32,-90.3% (active)
18,O=C(NC([Se])=NC1CCCCC1)c1ccccc1,21.1%
19,O=C(/C=C/c1ccc(F)cc1)c1nc2ccccc2n1Cc1ccc(F)cc1,27.2%
20,O=C(/C=C/c1ccccc1)c1nc2ccccc2n1Cc1ccc(Br)cc1,-3% (active)

row,SMILES,growth
1,C=CC[Se]C(=O)c1cncc(C(=O)[Se]CC=C)c1,7.53% (active)
2,COc1ccc(OC)c(/C=C/C(=O)c2nc3ccccc3n2Cc2ccc(F)cc2)c1,8.34% (active)
3,O=C(/C=C/c1ccc(F)cc1)c1nc2ccccc2n1Cc1ccc(Br)cc1,1.63% (active)
4,CC[C@]12C=CCN3CC[C@@]4(c5ccc(OC)cc5N(C)[C@H]4[C@@](O)(C(=O)OC)[C@@H]1OC(=O)CCCC[P+](c1ccc(C)cc1)(c1ccc(C)cc1)c1ccc(C)cc1)[C@@H]32,-92.2% (active)
5,CC(C)N=C([Se])NC(=O)c1cccs1,17.6%
6,CC1=C(CCC=NNC(N)=O)C2=C(C)C3(CC3)[C@@](C)(O)C(=O)C2=C1,-28.6% (active)
7,Cc1ccc2[nH]c(=S)n(-c3ccc(F)cc3)c(=O)c2c1,100%
8,C#CC[Se]C(=O)c1ccc2n[se]nc2c1,59.7%
9,CC1=C(COCCOC(=O)c2ccc(S(=O)(=O)F)cc2)C2=C(C)C3(CC3)[C@@](C)(O)C(=O)C2=C1,4.56% (active)
10,CC12CCC3(CCC(=O)NCCCNc4ccnc5cc(Cl)ccc45)[C@@](C)(OO[C@]3(C)O1)O2,25.3%
11,O=C(/C=C/c1ccc(Br)cc1)c1nc2ccccc2n1Cc1ccc(Br)cc1,30%
12,COC(=O)CCn1c(-c2ccc(-n3cc(-c4ccc(O[C@H]5O[C@@H]6OC7(C)CC[C@H]8[C@H](C)CC[C@@H]([C@H]5C)[C@@]68OO7)cc4)nn3)cc2)nc2ccccc21,30.9%
13,CC1=C(C=O)C2=C(C)C3(CC3)[C@@](C)(O)C(=O)C2=C1,17.8%
14,N#C[Se]CC(=O)Nc1cccc(C(F)(F)F)c1,-50.4% (active)
15,CCC[Se]C(=O)c1ccc(C(=O)[Se]CCC)s1,-46.2% (active)
16,C[C@H]1[C@@H](CC(=O)N[C@@H](Cc2coc3ccccc23)B(O)O)O[C@@H]2OC3(C)CC[C@H]4[C@H](C)CC[C@@H]1[C@@]24OO3,19.1%
17,O=C(/C=C/c1ccco1)c1nc2ccccc2n1Cc1ccc(F)cc1,62.2%
18,COC(=O)C[C@](O)(CCC(C)C)C(=O)O[C@H]1C(OC)=C[C@@]23CCCN2CCc2cc4c(cc2[C@@H]13)OCO4,-20.5% (active)
19,C[C@H]1[C@H](OC(=O)CCC(=O)N(CCCc2cn(-c3ccc(C#N)cc3)nn2)CCNc2ccnc3cc(Cl)ccc23)O[C@@H]2OC3(C)CC[C@H]4[C@H](C)CC[C@@H]1[C@@]24OO3,51.5%
